The source of these data is PMC7819943, “Rice protein-binding microarrays: a tool to detect cis-acting elements near promoter regions in rice”.

In all, about 39,000 sequences were measured (“fluorescence intensity (a.u.)”: median about 4,300, highest 2% from about 39,000 on). The sample as a whole holds a higher share of the highest values than the screen did.

This experiment addresses T1, OsSMF1 (Oryza sativa, UniProt Q6ZLB0 1-436).
T1 sequence: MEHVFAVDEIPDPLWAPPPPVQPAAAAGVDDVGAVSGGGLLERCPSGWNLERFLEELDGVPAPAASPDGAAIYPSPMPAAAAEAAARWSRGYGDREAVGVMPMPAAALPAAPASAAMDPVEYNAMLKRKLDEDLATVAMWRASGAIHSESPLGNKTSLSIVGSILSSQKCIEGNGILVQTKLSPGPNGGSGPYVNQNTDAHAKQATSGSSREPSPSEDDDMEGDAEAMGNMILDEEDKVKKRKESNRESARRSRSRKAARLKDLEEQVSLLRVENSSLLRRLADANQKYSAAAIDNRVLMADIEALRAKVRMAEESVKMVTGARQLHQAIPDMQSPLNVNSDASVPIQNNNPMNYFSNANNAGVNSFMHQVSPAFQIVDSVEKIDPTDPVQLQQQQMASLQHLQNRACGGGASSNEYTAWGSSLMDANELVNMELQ
The experiment is described as follows: protein-binding microarray (RPBM); PBS, 2% BSA, 51.3 ng/ul salmon testes DNA, 50 uM zinc acetate, 200 nM TF, 25 C, 1 h; high values mean tight binding. As to conditions: protein: recombinant; tags: N-terminal polyhistidine and DsRed monomer fusion (pET32a); chain copies: 2; label: CyDye5-dUTP incorporated in the synthesized complementary strand; 3' TTTTT single-stranded linker to array surface; dsDNA, one strand shown. Put shortly:
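Transcription factors were each fused at the N-terminus to a polyhistidine tag plus DsRed and expressed in E. coli BL21-CodonPlus before Ni–NTA purification. Binding to a double-stranded custom Agilent array was carried out with 200 nM protein at 25 °C for 1 h in PBS, 2% BSA, salmon testes DNA and 50 µM zinc acetate. The binding signal is per-feature fluorescence intensity, in arbitrary units, on an Axon 4000B scanner.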
With “GAAACGATGGTTTGAGTACTGACTTGGCAATGCTGGTCATCGGAGTCACCTAGTGCAG”, the binding signal was 6280 fluorescence intensity (a.u.).

On to “TCCGCCGCCTCGGTCGGCTCACGCGTCCATGTCCATCCCGCGGAGTCACCTAGTGCAG”, for which the binding signal was 3600 fluorescence intensity (a.u.). “GCGTCATCATGACATGCCACGTCAGCACATGGAGCGGGTTCGGAGTCACCTAGTGCAG”: the binding signal was 26100 fluorescence intensity (a.u.).

With “CAGAAAACAATAGTTATATTTAAGATGGGACGAATGGAGTCGGAGTCACCTAGTGCAG”, the binding signal was 53100 fluorescence intensity (a.u.). For “TCCCCGTCTTTTCCTTCCGCCTCACCAACCTCGTCTCGTCCGGAGTCACCTAGTGCAG” the value was 3330 fluorescence intensity (a.u.); for “GCGCGCGCGGCGTTCGGGAGGAAGCGGAAGAGCGCGCCGGCGGAGTCACCTAGTGCAG”, 47000 fluorescence intensity (a.u.); for “CTCTCCTCTTTGCATGCATTCCTCCTGCCAAGAGTGCTGACGGAGTCACCTAGTGCAG”, 3400 fluorescence intensity (a.u.). Turning to “CGAACCGATGGTTGTGATTGTACGTGTCTACCTGATACGTCGGAGTCACCTAGTGCAG”, the binding signal is 5940 fluorescence intensity (a.u.). Turning to “CATAGTTGACTTCCAAGGCAAGACAGATGAGATATGCATTCGGAGTCACCTAGTGCAG”, the binding signal is 45500 fluorescence intensity (a.u.).

For “ATTCGTCTGAAAATTGTGTTTCACATGCGTCATTTCTCTACGGAGTCACCTAGTGCAG”, the binding signal is 5080 fluorescence intensity (a.u.). As for “ATTATAGGTCCAGCTAAGTTGGCCCTGGTATATATATTGGCGGAGTCACCTAGTGCAG”, the binding signal was 3980 fluorescence intensity (a.u.). Under “TTATTATTATTGGATGGTTAGATGACAAATCCAACCTCACCGGAGTCACCTAGTGCAG” stands 3640 fluorescence intensity (a.u.); under “TTTTAATTCAAATGCCACCTAAGCGCCACGTCAACCCTATCGGAGTCACCTAGTGCAG”, 23500 fluorescence intensity (a.u.). Under “TATAGTGGCAACGCATGCTGACGTTACGGTGTACCGCCGTCGGAGTCACCTAGTGCAG” stands 5900 fluorescence intensity (a.u.); under “ATCAGCAACAATCAGGCTCCTGTGCGGTAAGTCCAACATTCGGAGTCACCTAGTGCAG”, 6700 fluorescence intensity (a.u.). For “AGAGGCGAAATCGCGGCTACGGAGGCGGCGGCGGTGGCGGCGGAGTCACCTAGTGCAG” the value was 3390 fluorescence intensity (a.u.); for “AAGAGGATGGCTGGGAGGATGACATGTGGAGCCCACATGGCGGAGTCACCTAGTGCAG”, 4450 fluorescence intensity (a.u.); for “CTAGCTTTGAGGTGGAGGTGGTGGTGGAGGAGGAGGAGGACGGAGTCACCTAGTGCAG”, 3340 fluorescence intensity (a.u.). Regarding “TAGCCGTTAGTGCCACGTGGCGCCTTCCCATTCGACCGCCCGGAGTCACCTAGTGCAG”, the binding signal was 40600 fluorescence intensity (a.u.).

On to “TCTTTCTGCACTTTCTCTGAACGTGGATAAGACATAACCGCGGAGTCACCTAGTGCAG”, for which the binding signal was 8130 fluorescence intensity (a.u.). For “TTAGTGAACGGTGCAACGCGTCAAGGACGAGTCAACGCGCCGGAGTCACCTAGTGCAG” the value was 4850 fluorescence intensity (a.u.); for “TTTTGCTTAGCTGTTCTGTAATTGTCGATTTGAATTGGATCGGAGTCACCTAGTGCAG”, 3500 fluorescence intensity (a.u.); for “GGGCCAATCTAGTTGTCAACTTCTACTACTGCTAGGAGGACGGAGTCACCTAGTGCAG”, 3410 fluorescence intensity (a.u.).
